Data: the antibiotic and cytotoxicity screens of Wong et al. (2023)
Out of some 39,000 compounds screened, about 1,500 (3.8%) were called active. For the sample, actives were picked, then their nearest neighbours and some compounds at random.

The compounds below were run on HSkMC (human skeletal muscle cells) (assay: cytotoxicity call (relative viability < 0.9)). Settings: 10 µM.

SMILES	cytotoxicity call
CC(=O)N(C)C[C@@H]1Oc2ncc(C#C[C@@H](C)O)cc2C(=O)N([C@@H](C)CO)C[C@@H]1C	inactive
Cc1ccc(-c2ccc3c(c2)O[C@H](CN(C)C(=O)CN(C)C)[C@H](C)CN([C@@H](C)CO)S3(=O)=O)cc1	inactive
C[C@H](CO)N1C[C@H](C)[C@@H](CN(C)CC2CC2)Oc2ccc(NS(=O)(=O)c3ccccc3)cc2C1=O	inactive
CC(=O)N1CCc2nc(C(N)=O)sc2CC1	inactive
CCCCCCCCCCCCC[N+](C)(C)Cc1ccccc1	inactive
O=C(C[C@@H]1CC[C@H](NC(=O)Nc2ccc3c(c2)OCO3)[C@H](CO)O1)NCCCN1CCOCC1	inactive
COc1ccccc1-c1ccc2c(c1)O[C@@H](CN(C)S(=O)(=O)c1ccccc1)[C@H](C)CN([C@@H](C)CO)S2(=O)=O	inactive
C[C@H]1CN([C@@H](C)CO)C(=O)Cc2cc(N(C)C)ccc2O[C@@H]1CN(C)S(=O)(=O)c1ccc(F)cc1	inactive
C[C@@H]1CN([C@H](C)CO)C(=O)c2cc(NC(=O)Nc3ccc(C(F)(F)F)cc3)ccc2O[C@@H](C)CCCCO[C@@H]1CN(C)C(=O)c1ccccc1	active
Cc1ccc(S(=O)(=O)N(C)C[C@H]2OCCCC[C@H](C)Oc3ccc(NC(=O)Nc4ccc(C(F)(F)F)cc4)cc3C(=O)N([C@H](C)CO)C[C@H]2C)cc1	inactive
C[C@H]1CN([C@@H](C)CO)C(=O)c2cccc(NS(=O)(=O)c3ccc(F)cc3)c2O[C@H]1CN(C)C(=O)Nc1ccc(C(F)(F)F)cc1	inactive
C[C@H](CO)N1C[C@H](C)[C@H](CN(C)Cc2ccccc2)OCCCC[C@H](C)Oc2ccc(NC(=O)Nc3cccc4ccccc34)cc2C1=O	inactive
COc1ccc2c3c(n(c2c1)C)[C@H](CO)N(C[C@]13CCN(CC1)C(=O)c1ccccc1)C(=O)Nc1ccccc1F	active
C=CCNC(=O)[C@H]1[C@@H]2C(=O)O[C@@H](c3ccccc3)[C@@H](c3ccccc3)N2[C@@H](c2ccccc2OCCO)[C@]12C(=O)Nc1ccc(C#CC3=CCCCC3)cc12	active
COC(=O)c1c(CC[C@@H](CO)NC(=O)N[C@H](Cn2cc(-c3ccccc3C)nn2)C(C)C)oc(C(C)=O)c1C(=O)OC	inactive
CS(=O)(=O)CCNCc1ccc(-c2ccc3ncnc(Nc4ccc(OCc5cccc(F)c5)c(Cl)c4)c3c2)o1 [listing 1 of 2 here]	active
C[C@@H]1CN([C@H](C)CO)C(=O)c2cc(NS(=O)(=O)c3ccc(Cl)cc3)ccc2O[C@@H](C)CCCCO[C@H]1CN(C)C(=O)C1CCCCC1	inactive
CCOC(=O)C1CCN(c2cn[nH]c(=O)n2)CC1	inactive
Cc1n[nH]c(NCc2ccco2)nc1=O	inactive
C[C@@H]1CN([C@H](C)CO)C(=O)c2cccc(NC(=O)c3ccc(-c4nccs4)cc3)c2O[C@@H]1CN(C)Cc1ccc2c(c1)OCO2	inactive
C[C@H](CO)N1C[C@H](C)[C@H](CN(C)Cc2ccc(C(=O)O)cc2)OCCCC[C@H](C)Oc2ccc(NC(=O)C3CCCCC3)cc2C1=O	inactive
CO[C@@H]1CN(C)C(=O)c2ccc(NC(=O)NC(C)C)cc2OC[C@@H](C)N(Cc2ccc(-c3ccccn3)cc2)C[C@@H]1C	inactive
S=C(c1cccs1)N1CCCC1	inactive
CC(C)(C)[S@](=O)N1Cc2cc(C(=O)N[C@@H]3CCN(Cc4ccccc4)C3)nc(-c3cccc(-c4cccnc4)c3)c2[C@@H]1CCO	inactive
C=CC[C@@H](CC(=O)N[C@H](CO)Cc1ccccc1)C(=O)N[C@H](COC(=O)[C@@H](CC=C)Cc1ccc(F)cc1)Cc1c[nH]c2ccccc12	inactive
O=C1CCCNc2ccc(Cl)cc21	inactive
CCN1CCC[C@@H]1CN1CNC(=S)NC1	inactive

SMILES	cytotoxicity call
COCC#Cc1ccc2c(c1)O[C@@H](CN(C)C(=O)C1CCOCC1)[C@H](C)CN([C@@H](C)CO)S2(=O)=O	inactive
CS(=O)(=O)CCNCc1ccc(-c2ccc3ncnc(Nc4ccc(OCc5cccc(F)c5)c(Cl)c4)c3c2)o1 [listing 2 of 2 here]	active
C[C@H]1CN([C@@H](C)CO)C(=O)c2cc(NC(=O)Cc3cn(C)c4ccccc34)ccc2O[C@@H]1CN(C)Cc1ccc(Oc2ccccc2)cc1	active
C[C@@H]1CN([C@H](C)CO)C(=O)Cc2cc(NC(=O)Nc3ccc(F)cc3)ccc2O[C@@H]1CN(C)Cc1ccc(C(F)(F)F)cc1	active
CCOC(=O)c1c(CN2CCN(c3ccccc3)CC2)n(-c2ccccc2)c2cc(Br)c(O)cc12	active
Cc1noc(C)c1NC(=O)Nc1ccc2c(c1)C(=O)N([C@H](C)CO)C[C@H](C)[C@H](CN(C)Cc1ccc(Oc3ccccc3)cc1)O2	inactive
C=CC[C@H](CC(=O)NCCO)C(=O)N[C@@H](COC(=O)[C@@H](CC=C)CC(=O)OC(C)(C)C)Cc1c[nH]c2ccccc12	inactive
C[C@H]1CN([C@@H](C)CO)C(=O)CCCn2nncc2CO[C@H]1CN(C)C(=O)c1cc(-c2ccccc2)on1	inactive
CO[C@H](CN(C)S(=O)(=O)c1cccc(Cl)c1)[C@@H](C)CN([C@@H](C)CO)S(=O)(=O)c1cccc(Cl)c1	inactive
C[C@@H]1CN([C@H](C)CO)S(=O)(=O)c2ccc(C#Cc3ccncc3)cc2O[C@@H]1CN(C)C(=O)C1CCC1	inactive
C[C@H]1CN([C@@H](C)CO)S(=O)(=O)c2ccc(C#Cc3ccncc3)cc2O[C@@H]1CN(C)C(=O)C1CCCCC1	inactive
C[C@@H]1O[C@@H](O[C@@H]2CC[C@@]3(C)[C@@H](CC[C@]4(C)[C@@H]3CC=C3[C@@H]5CC(C)(C)CC[C@]5(C(=O)O[C@@H]5O[C@H](CO[C@@H]6O[C@H](CO)[C@@H](O)[C@H](O)[C@H]6O)[C@@H](O)[C@H](O)[C@H]5O)CC[C@]34C)[C@]2(C)CO)[C@H](O)[C@H](O[C@@H]2OC[C@@H](O)[C@H](O)[C@H]2O)[C@H]1O	inactive
CC(C)(Sc1cc(C(C)(C)C)c(O)c(C(C)(C)C)c1)Sc1cc(C(C)(C)C)c(OCC(=O)O)c(C(C)(C)C)c1	active
C[C@@H]1CCCCO[C@H](CN(C)C(=O)Cc2ccccc2)[C@H](C)CN([C@H](C)CO)C(=O)c2cc(NS(=O)(=O)c3cccs3)ccc2O1	inactive
O=C(C[C@H]1C[C@@H]2c3cc(NC(=O)NC4CCCC4)ccc3O[C@@H]2[C@H](CO)O1)NCc1ccc(-c2ccccc2)cc1	inactive
Nc1ccc2oc3c(c2c1)CCCC3	inactive
Cc1noc(C)c1NC(=O)Nc1ccc2c(c1)CC(=O)N([C@H](C)CO)C[C@@H](C)[C@H](CN(C)S(=O)(=O)c1cn(C)cn1)O2	inactive
C[C@H]1CN([C@@H](C)CO)C(=O)Cc2cc(NC(=O)Nc3ccccc3)ccc2O[C@@H]1CN(C)Cc1ccc(Oc2ccccc2)cc1	active
CN(C)CCCC1(c2ccc(F)cc2)OCc2cc(C#N)ccc21.O=C(O)C(=O)O (stereo not given)	inactive
COC(=O)c1c2oc(c1C(=O)OC)C(=O)N(C)Cc1cn(nn1)C[C@H](Cc1ccccc1)NC(=O)N[C@H](CO)CC2	inactive
C[C@H]1CN([C@@H](C)CO)C(=O)Cc2cc(NC(=O)Nc3ccc(C(F)(F)F)cc3)ccc2O[C@@H]1CN(C)Cc1ccncc1	inactive
O=C(C[C@@H]1CC[C@@H](NC(=O)CN2CCOCC2)[C@@H](CO)O1)NCCc1ccccc1	inactive
C[C@@H]1CCCCO[C@@H](CN(C)C(=O)CCC(F)(F)F)[C@H](C)CN([C@@H](C)CO)C(=O)c2cc(NS(=O)(=O)c3cccs3)ccc2O1	inactive
COc1ccc(S(=O)(=O)N(C)C[C@H]2Oc3ccc(NS(=O)(=O)c4cn(C)cn4)cc3CC(=O)N([C@@H](C)CO)C[C@@H]2C)cc1	inactive
C[C@H]1CN([C@@H](C)CO)C(=O)c2cc(NC(=O)Nc3ccc(C(F)(F)F)cc3)ccc2O[C@@H]1CN(C)Cc1ccc2c(c1)OCO2	active
CN1C(=O)c2cc(NS(=O)(=O)c3ccc(F)cc3)ccc2OC[C@@H]2O[C@H](CC(=O)NCC(F)(F)F)CC[C@H]21	inactive
